Screening results (PubChem BioAssay)
Bim-Mcl-1 = inhibitors of Bim-Mcl-1 interaction, human. 190,000 compounds, 0.1% hits. Bead-based flow cytometry, Bim peptide-Mcl-1 binding. AID 1009. Q07820. inhibition, % at 10 µM; in the data active means inhibition above about 40%;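 further: 0% = no compound tracer wells and 100% = peptide blocker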
Target sequence (Q07820 whole entry, looked up): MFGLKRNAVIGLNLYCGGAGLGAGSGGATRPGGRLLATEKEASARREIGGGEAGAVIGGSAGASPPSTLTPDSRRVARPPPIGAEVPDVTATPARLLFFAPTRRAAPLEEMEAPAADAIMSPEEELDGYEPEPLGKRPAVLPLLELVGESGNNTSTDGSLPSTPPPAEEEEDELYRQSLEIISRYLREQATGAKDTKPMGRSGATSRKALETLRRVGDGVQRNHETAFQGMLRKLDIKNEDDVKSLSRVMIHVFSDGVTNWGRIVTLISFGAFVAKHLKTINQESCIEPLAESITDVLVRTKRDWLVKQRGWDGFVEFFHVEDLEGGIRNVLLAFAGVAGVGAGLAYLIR
MCL1 BIM primary = MCL1-BIM-BH3 interaction inhibition (human); Q07820; GST-MCL1 / FITC-Bim-BH3 fluorescence polarization; inhibition, % at 10.9 µM; 320,000 compounds, 0.68% hits; AID 2057;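 active means inhibition above the mean inhibition of all tested compounds plus 3 SD, set per campaign, cut at about 40% in these data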;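 further: 0% = DMSO wells and 100% = unlabeled Bim-BH3 peptide control; higher means more loss of mP so more displacement of Bim peptide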
Mcl1 Noxa PPI = disrupts binding of human Mcl-1 to Noxa peptide. TR-FRET Mcl-1/Noxa peptide binding, 2 h. inhibition, % at 21.7 µM. AID 1022. 220,000 compounds, 1.5% hits. Q07820;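 active means compounds that cut the protein-peptide binding signal by more than 50% relative to plate controls in a single-dose test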;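 further: His-tagged Mcl-1 with rhodamine Noxa BH3 peptide and terbium anti-His antibody; 0% = Mcl-1 plus Noxa peptide wells and 100% = peptide-only wells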
GLD-1 TGE inh = GLD-1-TGE RNA interaction inhibition (C. elegans). purified GLD-1 + fluorescein TGE RNA, fluorescence polarization. inhibition, % at 5.96 µM. 320,000 compounds, 0.44% hits;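 active means percent inhibition above a per-plate cutoff, the plate mean of test compounds plus 3 SD, cut at about 30% in these data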;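 further: 0% = DMSO wells with GLD-1 and probe and 100% = wells lacking GLD-1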
Bcl-xL primary = blocks human Bcl-xL binding to Bim BH3 peptide. GST-Bcl-xL / FITC-Bim BH3 peptide fluorescence polarization. inhibition, % at 10.9 µM. 320,000 compounds, 0.7% hits. Q07817;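 active means inhibition above the mean of all tested compounds plus 3 SD, cutoff set per campaign, cut at about 30% in these data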;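 further: 0% = DMSO wells and 100% = unlabeled Bim-BH3 peptide competitor; inhibitors lower millipolarization by displacing the labeled peptide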
Target sequence (Q07817 whole entry, looked up): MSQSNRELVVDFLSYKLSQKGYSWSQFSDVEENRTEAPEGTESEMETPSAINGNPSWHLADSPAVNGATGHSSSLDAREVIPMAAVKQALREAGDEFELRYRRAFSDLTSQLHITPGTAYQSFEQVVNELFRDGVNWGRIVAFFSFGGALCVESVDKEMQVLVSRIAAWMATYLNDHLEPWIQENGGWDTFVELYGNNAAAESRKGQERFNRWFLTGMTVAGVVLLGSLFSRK
Mcl1-Bid inh = disrupts binding of human Mcl-1 to Bid peptide. TR-FRET Mcl-1/Bid-Dy647 peptide binding, 1536-well. inhibition, % at 21.7 µM. 220,000 compounds, 0.97% hits. AID 1021;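 active means compounds that cut the binding signal by more than half at the single screening dose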;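 further: His-tagged Mcl-1 with europium anti-His antibody binding Bid BH3 peptide; 0% = Mcl-1 plus peptide wells and 100% = peptide-only wells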
An asterisk follows results filed as active; nt = no result shown. Hits are enriched below; roughly 2.3% of the tested compounds scored in any of these assays.

SMILES	Bim-Mcl-1	MCL1 BIM primary	Mcl1 Noxa PPI	GLD-1 TGE inh	Bcl-xL primary	Mcl1-Bid inh
Cc1ccc(OCC(=O)N2CCC(N3CC(C)CC(C)C3)CC2)cc1 (stereo unspecified)	nt	1	nt	9	5	nt
O=C(O)/C=C\c1ccccc1Oc1cccc(Cl)c1	0	2	18	-2	32*	5
Cc1ccc(Cl)cc1N1CCN(C(=O)c2cc3c(=O)[nH]c4ccccc4c3n2C)CC1	0	-5	5	-2	-5	2
COc1cc(N2N=C(c3ccccc3)CC2c2ccccc2)c(C=O)cc1C=O (stereo unspecified)	nt	8	nt	2	6	nt
CC(NC(=O)c1cc([N+](=O)[O-])cc([N+](=O)[O-])c1)C1CC2CCC1C2 (stereo unspecified)	nt	5	nt	-2	4	nt
CCOC(=O)c1ccc(NC(=O)N2CCCCCC2)cc1	nt	1	nt	1	-1	nt
CCCC1c2ccc(C)n2CCN1C(=O)Nc1ccccc1Cl (stereo unspecified)	-7	45*	4	21	41*	-41
O=C(Nc1cc(C(F)(F)F)ccc1N1CCOCC1)C1=NN(c2ccccc2)C(=O)CC1	nt	-4	nt	5	2	nt
Cc1ccc(S(=O)(=O)N(C)/N=C/c2ccc(N(C)C)cc2)cc1	nt	-5	nt	3	3	nt
CC(C)C(NC(=O)c1c(F)cccc1F)C(=O)NC1CC(C)(C)NC(C)(C)C1 (stereo unspecified)	nt	1	nt	7	-2	nt
O=C1N/C(=N/NC(=O)c2cccc3ccccc23)S/C1=C\c1ccccc1OCc1ccccc1	-1	nt	19	nt	nt	57*
COc1ccccc1OCCNC(=O)c1ccc(C)c(S(=O)(=O)N2CCOCC2)c1	nt	4	nt	1	7	nt
Cc1ccc(C(=O)NNC(=O)CSc2nnc3c(n2)[nH]c2ccc(F)cc23)cc1	8	11	53*	11	13	80*
NS(=O)(=O)c1ccc(C(=O)Nc2ccc(-c3nc4cccnc4s3)cc2)cc1	nt	1	49	1	5	52*
O=C(NN=Cc1ccccc1C(=O)O)c1ccc(NS(=O)(=O)c2cccs2)cc1	nt	nt	nt	6	nt	nt
COc1cccc(CNC(=O)N2CCN(S(=O)(=O)c3ccc(C)cc3)CC2)c1	nt	-4	nt	-9	3	nt
COc1ccccc1CCc1nnc(CCC(=O)NCCCOc2cccnc2)o1	-1	12	-1	9	5	-23
O=C(N/C(=C/c1ccc(Br)cc1)C(=O)N1CCOCC1)c1ccco1	nt	4	nt	5	3	nt
COc1ccc(S(=O)(=O)N2CCOCC2)cc1NC(=O)CCCOc1ccc(Cl)cc1C	nt	-2	nt	7	0	nt
COc1ccc(C(=O)Nc2ccc3c(c2)C(=O)c2ccccc2C3=O)cc1OC	0	8	68*	5	8	85*
CCOc1ccc(CNc2ccc(N3CCCC3)cc2)cc1	6	12	66*	7	16	-29
O=[N+]([O-])c1ccc(NC(=S)NCCc2ccccc2)cc1	3	-3	37	10	-1	-23
Cc1cccc(NC2=Nc3ccccc3N3C2=Nc2c(c(C)nn2-c2ccccc2)C3c2ccc(O)c(O)c2)c1 (stereo unspecified)	4	42*	63*	-5	48*	-29
Cc1ccc(CN2CCCN(Cc3c(C)cc(C)cc3C)S2(=O)=O)cc1	nt	7	nt	2	5	nt
COc1ccc(OC)c(C2C3CN(C(C)C)CC=C3C(C#N)=C(N)C2(C#N)C#N)c1 (stereo unspecified)	-5	96*	3	52*	87*	-34
SMILES	Bim-Mcl-1	MCL1 BIM primary	Mcl1 Noxa PPI	GLD-1 TGE inh	Bcl-xL primary	Mcl1-Bid inh
O=C(O)CCn1cc(/C=C\C(=O)c2ccc(Cl)cc2)c(-c2cccc(Br)c2)n1	-2	1	20	10	4	58*
O=[N+]([O-])c1cc(CN2CCOCC2)c2cccnc2c1O	-1	nt	94*	nt	nt	-16
Cc1ccc2c(Cl)cc(Cl)c(OCC(=O)NCc3ccco3)c2n1	1	nt	94*	nt	nt	30
CC1CN(C(=O)CCC(=O)N2CCCCC2)c2ccccc2O1 (stereo unspecified)	nt	4	nt	6	3	nt
O=C(N/N=C/c1c[nH]c2ccccc12)c1cc(-c2ccc(-c3ccccc3)cc2)n[nH]1	0	-4	47	1	-3	52*
COc1cc(NC(=O)CSc2nccc(C)n2)c(C)cc1[N+](=O)[O-]	-2	5	57*	7	4	-32
O=C(CSc1nc2ccccc2c(=O)n1CCCN1CCOCC1)Nc1ccc(F)c(Cl)c1	nt	nt	nt	3	nt	nt
CC(C)(C)NCCOCCOc1ccccc1-c1ccccc1	-2	-16	4	-11	-3	56*
O=S(=O)(c1ccc(=S)[nH]c1)N1CCN(Cc2ccccc2)CC1	nt	nt	nt	1	nt	nt
Cc1ccc(OCCCCn2cnc3ccccc32)c(C)c1	1	0	28	5	7	54*
CCOc1ccc(-n2c(SCC(=O)Nc3ccc(Br)cc3)nc3n[nH]c(C)c3c2=N)cc1	-1	10	51*	7	5	58*
CCC1CCC(C(=O)NC(CCSC)C(=O)NCCc2ccc(S(N)(=O)=O)cc2)CC1 (stereo unspecified)	nt	8	nt	1	4	nt
O=C(NN1C(=O)/C(=C/c2cc([N+](=O)[O-])ccc2O)SC1=S)c1ccccc1O	nt	55*	nt	-7	5	nt
Cc1cc2ncn(/N=C/c3ccc(-c4ccccc4)o3)c2cc1C	-1	6	22	-2	8	6
O=C(CSc1ccc2ccccc2c1)N1CCN(c2ccc(O)cc2)CC1	nt	2	60*	5	8	-38
CCOc1ccc(NC(=O)Nc2ccc(Cc3ccncc3)cc2)cc1	nt	29	-1	6	36*	0
O=[N+]([O-])c1ccc(O)c2ncccc12	-1	8	73*	8	1	6
CN(C)c1ccc(S(=O)(=O)N2CCC(Cc3ccccc3)CC2)cn1	nt	nt	nt	2	nt	nt
CC(C)c1ccc(NC(=O)CCc2ccccc2)cc1	nt	4	nt	0	3	nt
COc1ccc(-c2ccc(-c3nnn(CC(=O)N4CCOCC4)n3)cc2)cc1	0	3	9	-5	5	2
O=C1/C(=C/c2ccc(O)c(O)c2)Oc2cc(O)ccc21	nt	0	75*	-31	-13	-83
CCOc1ccc(NC(=O)c2oc3ccccc3c2NC(=O)CC)cc1	0	5	-11	7	1	78*
N#Cc1ccsc1NC(=O)COc1ccc(-c2nnco2)cc1	1	19	65*	-4	12	-28
CCOc1ccc(S(=O)(=O)N(CC(=O)N/N=C/c2ccc(-c3ccc([N+](=O)[O-])cc3)o2)c2ccccc2)cc1	6	8	65*	-18	-4	33
Cc1ccc(-c2cc(C(=O)NC3=NCCS3)c3ccccc3n2)cc1C	-3	21	13	27	90*	-15
C=CCn1c(=O)/c(=C/c2ccc(O)cc2)s/c1=C(/C#N)c1nnc2n1CCCCC2	1	-51	6	-122	-26	-75
